Over roughly 110,000 compounds, “z-score” has its median near -0.1; the highest 2% begin near 2. For the sample, the highest values were picked, then their nearest neighbours and some compounds at random. Activity calls are given as the source filed them.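 How the source made its calls: active means z-score in the third read window above 3 or below -3; inactive means the rest.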

In this test the target is Metabotropic glutamate receptor 8 (Rattus norvegicus) (UniProt P70579). The test is described as follows: rat mGluR8 modulators via GIRK flux, primary screen, cell-based, thallium flux, HTS (AID 488969). As to conditions: HEK293 rat mGluR8, GIRK (G protein-gated inwardly rectifying potassium channel) thallium flux, FluoZin2; at 10 µM; stronger effect = higher value; submaximal glutamate (EC20) added with thallium.
Sequence of Metabotropic glutamate receptor 8 (Rattus norvegicus) (P70579 whole entry, looked up): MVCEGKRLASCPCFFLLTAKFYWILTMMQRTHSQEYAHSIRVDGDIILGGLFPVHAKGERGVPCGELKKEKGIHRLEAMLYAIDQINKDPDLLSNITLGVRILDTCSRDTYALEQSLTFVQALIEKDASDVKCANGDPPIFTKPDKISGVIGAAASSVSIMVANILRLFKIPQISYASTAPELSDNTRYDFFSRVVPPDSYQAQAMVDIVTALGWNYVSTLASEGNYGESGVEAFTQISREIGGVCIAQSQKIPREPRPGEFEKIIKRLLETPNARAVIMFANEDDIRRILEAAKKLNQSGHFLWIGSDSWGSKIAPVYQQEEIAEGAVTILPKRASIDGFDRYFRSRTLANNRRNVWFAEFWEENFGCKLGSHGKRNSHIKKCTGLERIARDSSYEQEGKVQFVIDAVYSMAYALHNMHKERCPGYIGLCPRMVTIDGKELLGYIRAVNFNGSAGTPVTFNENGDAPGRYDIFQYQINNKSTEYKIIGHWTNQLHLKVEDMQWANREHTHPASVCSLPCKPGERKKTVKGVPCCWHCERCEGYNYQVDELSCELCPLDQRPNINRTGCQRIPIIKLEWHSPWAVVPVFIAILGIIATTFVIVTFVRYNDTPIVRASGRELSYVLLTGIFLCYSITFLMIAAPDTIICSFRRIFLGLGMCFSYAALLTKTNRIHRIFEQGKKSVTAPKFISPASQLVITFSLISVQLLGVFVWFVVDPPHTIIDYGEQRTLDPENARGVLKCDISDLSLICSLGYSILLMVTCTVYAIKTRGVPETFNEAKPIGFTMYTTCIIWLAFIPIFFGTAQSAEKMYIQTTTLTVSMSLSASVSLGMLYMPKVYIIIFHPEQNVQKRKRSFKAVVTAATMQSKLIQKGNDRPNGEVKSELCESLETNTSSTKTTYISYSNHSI
`Cc1ccc(C(=O)N/N=c2\sc3ccccc3n2C)cc1`: the z-score is 0.37. The same measure for `Cc1cccc(-n2cc[nH]c2=S)c1`: 0.0616; for `CCCCCOc1ccc(C(=O)C(c2ccccc2)N2CCOCC2)cc1` (stereo not drawn): 0.204; for `CCN(CC)CCCn1c(=S)[nH]c2cc(Cl)ccc2c1=O`: 4.1 (active). The same measure for `COc1ccc(/C=N/Nc2snc(SC)c2C#N)cc1OC`: 0.407; for `Cc1cc2c(C)nc3ccccc3c2o1`: -0.371; for `COc1ccc(NC(=O)N2CCc3ccccc32)cc1`: 0.323. The same measure for `Cc1cnc(C(=O)Nc2cc(S(=O)(=O)N3CCOCC3)ccc2N2CCN(C)CC2)cn1`: 0.0173; for `COc1ccc(N(CC(=O)Nc2nccs2)S(=O)(=O)c2c(C)nn(C)c2C)cc1`: 0.0495. `CC1CCC(NC(=O)CC2Oc3ccccc3NC2=O)CC1` (stereo not drawn) came in with a z-score of -0.471. Under `CCn1nc(NC(=O)c2ccccn2)c2cc3cc(C)ccc3nc21` stands -0.417; under `Cc1noc(C)c1C(=O)N1CCc2ccccc2C1`, 1.98; under `COc1ccc(C2c3ccc4ccccc4c3Oc3ncn(Cc4ccco4)c(=N)c32)cc1OC` (stereo not drawn), 0.46. Under `CCCCC(=O)Nc1ccc(C(=O)NNC(=S)NC(=O)c2cccs2)cc1` stands 0.439; under `CC1(C)Cc2ccccc2-c2nnc(-c3cccnc3)n21`, 0.241. Molecule `CCC1CCCCN1S(=O)(=O)c1ccc(C(=O)Nc2nnc(-c3ccccc3Cl)o2)cc1` (stereo not drawn) gave a z-score of 1.12. In turn, `Cc1ccc(C)c(N2C(=O)CN=C2Nc2ccccc2Cl)c1` registered a z-score of -0.307.

Regarding `Cc1sc2nc(C(C)C)nc(SCC(=O)NCc3ccco3)c2c1C`, the z-score was 17 (active). The same measure for `O=C(COc1ccccc1)N1CCN(S(=O)(=O)Cc2ccccc2)CC1`: 0.0406; for `CC12CCC(C(=O)N(CC(O)CN3CCCCC3)C1=O)C2(C)C` (stereo not drawn): 0.169; for `NNc1nc2c(F)cccc2s1`: 0.0402. Take `Cc1cc(N/C(=N\S(=O)(=O)c2ccc(F)cc2F)c2ccccc2)no1`: the z-score was 0.0702. Under `Cc1nnc(N2C(=O)C(O)=C(C(=O)c3ccco3)C2c2ccc(C(C)(C)C)cc2)s1` (stereo not drawn) stands -0.554; under `CC(C)CC(=O)NC(=S)NNC(=O)c1ccc([N+](=O)[O-])cc1`, 0.187; under `Cn1nnc(NC(=O)CSc2nnnn2-c2ccc(F)cc2)n1`, 0.0243.

`COc1ccc(OC)c(NC(=O)CSc2ncccn2)c1` came in with a z-score of -0.134. The same measure for `CNc1ccc(Br)cc(C(=O)/C=C/c2ccc(OC)cc2OC)c1=O`: -0.255; for `COc1ccc(NC(=O)/C(=C/c2ccc3c(c2)OCO3)NC(C)=O)cc1`: -0.031; for `CCOC(=O)C1CCCN(C(=O)c2cc3c(-c4cccc(OC)c4)nn(C)c3s2)C1` (stereo not drawn): -0.832.

Consider `CCc1ccc(NC(=S)NNC(=O)c2ccccc2OC(F)F)cc1`, for which the z-score is 3.63 (active). The same measure for `O=C(NCc1ccc2c(c1)OCO2)c1cc2ccccc2o1`: -0.522. Under `CCCCC(=O)Nc1cc(C(=O)NCCc2ccccc2)ccc1Cl` stands 0.145. Under `O=c1[nH]cnc2scc(-c3ccc(-c4ccccc4)cc3)c12` stands 0.454. For the molecule `CCNC(=S)NNC(=O)c1ccc(OC(F)F)cc1`, the z-score is -0.194. Under `OC(COCCC12CC3CC(CC(C3)C1)C2)CN1CCCCC1` (stereo not drawn) stands -0.152; under `CCOc1ccc2nc(NC(=O)CS(=O)(=O)c3ccc(C)cc3)sc2c1`, -0.503; under `Cn1c(=O)cc(OCCCC(=O)NCc2ccc3c(c2)OCO3)c2ccccc21`, 8.84 (active). The same measure for `COc1cccc(-c2nc(CS(=O)CC(=O)O)c(C)o2)c1` (stereo not drawn): 0.0172. Consider `COc1ccc(N2C(=O)CC(N3CCN(c4ccc(C(=O)c5cccnc5)cc4)CC3)C2=O)cc1` (stereo not drawn), for which the z-score was -0.186.

With `CCN1C(c2ccccc2)=C(c2ccccc2)S/C1=C/C=C1\SC(=S)N(C)C1=O`, the z-score is -0.0724. `CCc1ccccc1NC(=S)NCc1ccc2c(c1)OCO2` registered a z-score of -0.0875. The same measure for `Oc1ccc(CNc2ccccc2)c2cccnc12`: 0.0879. In the case of `Cc1ccccc1C1C(C#N)=C2NC(=O)c3c(sc4c3CCCCC4)N2C2=C1C(=O)CC(C)(C)C2` (stereo not drawn), the z-score was 1.56. Consider `Cc1sc2ncn(CC(=O)NCCc3ccccc3)c(=O)c2c1C`, for which the z-score was 0.251.

As to `C=CCn1c(Cc2csc(N)n2)nnc1SCC(=O)Nc1ccc(C(=O)OCC)cc1`, the z-score was determined as -2.2.

For `CNc1nc2ccccc2n1/N=C/c1cccc(OC)c1OC`, the z-score is -1.51. The same measure for `CCOC(=O)c1c(NC(=O)C2C3C=CC(CC3)C2C(=O)O)sc(C)c1C` (stereo not drawn): 0.959; for `Cc1ccc(-c2nn(CCC#N)cc2C=C(C#N)C#N)cc1`: 0.287.

On to `Cc1ccc(SCCCn2cncn2)cc1`, for which the z-score is -0.0811. The same measure for `Cc1ccc(-c2ccc(/C=N/NC(=S)Nc3ccccc3)o2)cc1[N+](=O)[O-]`: 0.442. Consider `Cc1nccn1CCc1nc(N)nc(N)n1`, for which the z-score is 7.57 (active). As to `CCOc1ccc(CN(Cc2ccco2)S(=O)(=O)c2ccc(-n3cnnn3)c(OC)c2)cc1`, the z-score amounted to 2.75.

As for `CCOC(=O)c1sc(C)c(C(=O)NC2CCCCC2)c1N`, the z-score was 3.33 (active). On to `O=C(N/N=C1\CCc2ccccc21)c1ccccc1Cl`, for which the z-score came to -0.225. For the molecule `CC1=CC(C)(C)N(C(=O)CSc2ncn[nH]2)c2ccc(C)cc21`, the z-score worked out at 0.223. Take `CN(Cc1ccccc1)C(=S)NC(=O)c1ccc(-c2ccccc2)cc1`: the z-score is 4.13 (active). The same measure for `C/C(=N\NC(=O)CSc1nnc(C)s1)c1ccc(O)cc1`: 0.00192. The same measure for `S=c1[nH]cc(-c2ccccc2)n1-c1cccc(Cl)c1`: 2.94; for `COc1ccc(C(=O)NC(=S)Nc2nc(C)c(C(=O)N(C)C)s2)cc1`: -0.0547. `C=C(C)C1CC=C(C)/C(=N/NC(=O)CNc2ccc(OCC)cc2)C1` (stereo not drawn) registered a z-score of 1.99.

For the molecule `COc1ccc(-c2csc(NC(=O)CN3C(=O)CCC3=O)n2)cc1OC`, the z-score is -0.147. Under `S=c1[nH]nc(C2CC2c2ccc(Cl)cc2)n1-c1ccc(Cl)cc1` (stereo not drawn) stands 0.549; under `Cc1cc(C)c2nc(SCC(=O)NCCC3=CCCCC3)cc(C)c2c1`, 3.98 (active); under `CC1CCCN(C(=O)C2CCCN(S(=O)(=O)c3cccc4nsnc34)C2)C1` (stereo not drawn), 0.195. In the case of `CC(Oc1ccc(Cl)cc1)C(=O)NNC(=S)NC(=O)c1ccco1` (stereo not drawn), the z-score is 5.62 (active).

Molecule `Cc1ccc(Nc2cc(C)nn2-c2nc(C)cc(C)n2)cc1` returned a z-score of 0.547. Under `N/C(Cc1cccs1)=N\OC(=O)COc1ccccc1` stands -1.06. The same measure for `CC(C)c1[nH]nc2c1C(c1cccc(OC(=O)N3CCOCC3)c1)C(C#N)=C(N)O2` (stereo not drawn): -1.23.
